# TDP1 cell noCPT = qHTS for Inhibitors of human tyrosyl-DNA phosphodiesterase 1 (TDP1): qHTS in cells in absence of CPT. DT40 Tdp1-/- hTDP1 cells, no CPT, ATP luminescence, 48 h. Potency, µM (series often up to 46.2 µM), without a hit: top-dose activity change, negative = growth inhibition, hits mostly inhibitors. AID 686978, 2013. hit rate 15% among 420,000; note: potency is the fitted concentration of half-maximal effect; nearly all actives have a fitted effect of over 55% in size
#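 Seeded 400 DT40-hTDP1 cells/well (vehicle DMSO, no 20 nM CPT); pinned compounds; ≥48 hr at 37 °C; CellTiter-Glo luminescence as viability measure.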
# IL-1B inflam inh = qHTS for Inhibitors of Inflammasome Signaling: IL-1-beta AlphaLISA Primary Screen. THP-1 LPS/ATP IL-1B secretion, AlphaLISA, 16 h; active compounds read low. activity change, % at 57.5 µM. hit rate 4.7% among 360,000. AID 743279, 2014; in the data active = activity change below about -50%; inconclusive = mostly about -30% to -49%
#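 THP-1 cells pretreated 1 hr with compounds (up to 57.5 uM final), then stimulated with LPS (250 ng/mL final) plus ATP (1.25 mM final); secreted IL-1B measured by AlphaLISA after 16 hr, decreased signal indicating inhibition.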
# 12-LOX inh = Primary qHTS assay for inhibitors of human arachidonate 12S-lipoxygenase (ALOX12): Round 2 | Polyunsaturated fatty acid lipoxygenase ALOX12 (Homo sapiens), P18054 | Potency, µM (top dose mostly 108 µM), for inactives: at the top dose activity change, negative = inhibition, most hits filed as inhibitors | hit rate 1.1% among 580,000 | purified 12hLO, xylenol orange hydroperoxide absorbance; note: potency is the fitted concentration of half-maximal effect
# Target sequence (P18054 whole entry, looked up): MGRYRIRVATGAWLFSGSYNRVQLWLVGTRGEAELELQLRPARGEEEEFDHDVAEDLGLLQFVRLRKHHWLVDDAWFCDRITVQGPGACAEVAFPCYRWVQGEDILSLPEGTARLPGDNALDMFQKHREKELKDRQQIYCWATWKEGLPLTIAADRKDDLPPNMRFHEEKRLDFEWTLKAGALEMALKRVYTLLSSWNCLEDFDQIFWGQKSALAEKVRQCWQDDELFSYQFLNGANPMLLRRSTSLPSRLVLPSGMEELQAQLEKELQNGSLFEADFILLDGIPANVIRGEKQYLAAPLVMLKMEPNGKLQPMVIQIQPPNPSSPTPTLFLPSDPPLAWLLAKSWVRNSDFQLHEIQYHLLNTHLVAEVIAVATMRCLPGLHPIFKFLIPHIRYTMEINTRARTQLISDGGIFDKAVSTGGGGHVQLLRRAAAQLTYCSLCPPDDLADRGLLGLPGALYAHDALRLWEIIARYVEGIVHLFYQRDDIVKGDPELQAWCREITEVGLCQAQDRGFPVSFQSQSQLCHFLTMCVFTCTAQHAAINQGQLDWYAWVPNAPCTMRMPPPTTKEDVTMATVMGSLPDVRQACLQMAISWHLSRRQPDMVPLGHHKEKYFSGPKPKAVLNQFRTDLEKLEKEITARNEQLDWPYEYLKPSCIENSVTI
#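 Purified human 12hLO (150 nM final) in 25 mM Hepes, 0.01% Triton X-100, pH 7.0 was preincubated 15 min at room temperature with compound. Then 40 uM arachidonic acid was added, 30 min. Hydroperoxide was read by Fe-XO absorbance ratio 573/405 nm.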
# HT1080 IDH1KD tx = qHTS for induction of synthetic lethality in tumor cells producing 2HG: qHTS for the HT-1080-IDH1KD cell line | hit rate 2% among 360,000 | HT-1080 IDH1 knockdown viability, ATP luminescence, 48 h | Potency, µM (doses to about 46.1 µM), inactives show top-dose activity, negative = toxicity, most hits filed as cytotoxic;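 note: potency is the fitted concentration of half-maximal effect; 0% = DMSO wells and -100% = cell-free medium wells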
#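 Assay cells: HT-1080 with IDH1 knockdown, 750 per well, RPMI/5% FBS. Exposure: 48 h at 37 °C following 2 h pre-incubation. Read: CellTiter-Glo luminescence; fitted concentration-response, curve class assigned.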
# DT40 TDP1 CPT = qHTS for Inhibitors of human tyrosyl-DNA phosphodiesterase 1 (TDP1): qHTS in cells in presence of CPT; chicken DT40 Tdp1-/-;hTDP1 cells + 20 nM CPT, ATP luminescence, 48 h; Potency, µM (top dose mostly 46.2 µM), for inactives: at the top dose activity change, negative = growth inhibition, most hits filed as inhibitors; AID 686979, 2013; hit rate 12% among 420,000; note: potency is the fitted concentration of half-maximal effect; nearly all actives have a fitted effect of over 55% in size
#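 Chicken DT40 Tdp1-/- cells complemented with human TDP1, 400 cells/well, exposed to compounds plus 20 nM camptothecin for at least 48 h at 37 C; viability read as ATP content by CellTiter-Glo luminescence.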
# HT1080NT lethal = qHTS for induction of synthetic lethality in tumor cells producing 2HG: qHTS for the HT-1080-NT fibrosarcoma cell line. hit rate 1.6% among 360,000. AID 686970, 2013. HT-1080-NT fibrosarcoma viability, CellTiter-Glo ATP luminescence, 48 h. Potency, µM (doses to about 46.1 µM), inactives show top-dose activity, negative = less viability, usual class: cytotoxic;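 note: NT is the 2HG producing partner of a matched IDH1 knockdown line; potency is the fitted concentration of half-maximal effect; 0% = DMSO-treated cells and -100% = media-only wells without cells; nearly all actives have a fitted effect of over 55% in size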
#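 750 cells/well, RPMI + 5% FBS; 2 h settle, compound pin-transfer, 48 h at 37 degrees C. CellTiter-Glo 10 min RT, luminescence. Normalized to DMSO and media-only wells.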
# Starred values were filed as active, the others as inactive; i = inactive; ? = inconclusive; . = no result given; [ ] = another dose, or the depositor's remark. The full list was thinned out, with hits kept by preference. Unless noted, calls come from the whole dose curve; as a rule, active = well fitted curve in the direction sought with a large enough effect; inconclusive = small, poorly fitted or top-dose-only effect, or another doubt; inactive = no such curve, though single readings can be large; an effect the other way counts as inactive or inconclusive. Unless noted, % is set by controls: 0 for no effect and ±100 for the full control effect.
SMILES,TDP1 cell noCPT,IL-1B inflam inh,12-LOX inh,HT1080 IDH1KD tx,DT40 TDP1 CPT,HT1080NT lethal
Cc1ccc(NS(=O)(=O)c2ccc(-c3cc(C)no3)cc2)c(Br)c1,8.2µM*,.,?,.,11.6µM*,.
CC1CCN(c2nc(/C=C/c3ccccc3)nc3ccccc23)CC1,?,-30.0,-3.8%,?,-3.1%,?
CCOC(=O)c1sc(NC(=O)C(CC)OC(=O)c2ccco2)nc1C (stereo unspecified),-16.5%,-83.7*,-22.5%,2.1%,-11.3%,-4.1%
CC(C)C(NC(=O)c1ccc(C(C)(C)C)cc1)C(=O)Nc1cccc(S(N)(=O)=O)c1 (stereo unspecified),-2.9%,-52.0*,-14.4%,-2.6%,4.6%,?
COc1ccc(CNC(=O)C2Cc3c(-c4ccccc4)ccnc3O2)cc1OC (stereo unspecified),?,-11.9,3.0%,-2.9%,?,-18.7%
O=C(c1ccc(C(=O)N2CCC(N3CCCC3)CC2)c(Nc2ccccc2)c1)N1CCC(N2CCCC2)CC1,.,.,-12.4%[57.4 µM],.,.,.
Cc1c(C#N)c(NC(=O)CN2CCC(C(=O)N3CCCCCC3)CC2)n(C2CCCCC2)c1C,.,.,30.4%,.,.,.
COCCN1C(=O)COCc2cc(-c3ccc4c(c3)OCO4)ccc21,.,.,18.1%,.,.,.
Cc1cc2[nH]c(=O)c(=O)[nH]c2cc1S(=O)(=O)N1CCN(c2cccc(C(F)(F)F)c2)CC1,?,9.7,?,-19.6%,-9.0%,-1.2%
CC[n+]1ccc(/C=C/c2ccc(N(C)C)cc2)c2ccccc21,0.0065µM*,-105.9*,?,1.3µM*,0.0731µM*,?
CCCS(=O)(=O)NC(=O)C1(C)CCN(C(=O)c2ccc(F)c(Cl)c2)C1 (stereo unspecified),13.1%,11.3,?,15.6%,7.1%,?
CC(=O)c1ccc2c(c1)C1C=CCC1C(c1ccc(S(=O)(=O)N3CCOCC3)cc1)N2 (stereo unspecified),?,16.7,?,-20.6%,-19.2%,-12.6%
CCc1nc2ccc(C(=O)N(C)Cc3ccco3)cn2c1N(CC)Cc1cccc(Br)c1,13µM*,-12.3,-24.1%,-26.0%,11.6µM*,?
CN(/C=C/C(=C/C=[N+](C)c1ccccc1)OCCCS(=O)(=O)[O-])c1ccccc1,-3.8%,30.7,?,-1.5%,-20.5%,-4.0%
O=C(Oc1ccc2ccccc2c1)c1cc2ccccc2oc1=O,.,.,16.8%,.,.,.
CCCCOc1ccc(Oc2ccc(C#N)c(C#N)c2)cc1,.,.,2.5%,.,.,.
Cc1cn2nc(C(=O)N3CCC(NC(=O)Cc4ccsc4)CC3)cc2c(=O)[nH]1,.,.,31.9%,.,.,.
O=C(/C=C/c1ccc(F)cc1)NCC1Cc2cccc(-c3ncccn3)c2O1 (stereo unspecified),18.4µM*,.,5.8%,.,?,.
Cc1ccc(-n2c(C)cc(C(=O)COC(=O)C3=NNC(=O)CC3)c2C)cc1,?,4.5,i,-6.6%,16.4µM*,-7.3%
O=C(C[C@H]1C/C=C\CC[C@@H](Cc2ccc(F)cc2)C(=O)OC[C@H]2CCCN2C1=O)N[C@@H](CO)Cc1ccccc1,14.6µM*,-20.2,?,-0.8%,?,-28.1%
Cc1cccc(-n2c(SCC(=O)c3ccccc3)nnc2-c2ccc(Br)cc2)c1,18.4µM*,.,?,.,16.4µM*,.
Cc1ccc(-n2ncc(C(=O)NCCN3CCc4ccccc4C3)c2C2CCN(C(=O)OC(C)(C)C)CC2)cc1C,20.6µM*,.,-25.8%,.,16.4µM*,.
O=C(CCc1ccccc1)Nc1ccc(Cl)cn1,3.26µM*,0.0,0.0%,2.91µM*,5.8µM*,5.8µM*
Cc1ccccc1Cn1c(C)nc2ccccc21,5.8µM*,-5.1,0.1%,?,?,-21.4%
Cn1c(=O)n(C)c2cc([N+](=O)[O-])c(N3CCN(S(=O)(=O)c4ccc5ccccc5c4)CC3)cc21,?,?,8.4%,7.4%[9.24 µM],16.4µM*,0.3%
SMILES,TDP1 cell noCPT,IL-1B inflam inh,12-LOX inh,HT1080 IDH1KD tx,DT40 TDP1 CPT,HT1080NT lethal
CN(C)Cc1nnc(C2CC(NC(=O)Cc3c[nH]c(=O)n(C)c3=O)C2)n1C (stereo unspecified),.,.,-15.3%,.,.,.
CC[n+]1c(C)ccc2ccccc21,.,.,15.8µM*,.,.,.
O=C(NNc1ccccc1)Nc1ccccc1F,7.31µM*,-3.2,?,-5.2%,?,-7.8%
O=C(N1CCCCC1)C12CC3CC(CC(Cl)(C3)C1)C2,.,.,3.9%,.,.,.
c1ccc(Nc2nc(-c3ccccc3)c(-c3ccccc3)s2)cc1,?,.,.,?,28.2µM*,-27.6%
COc1ccc(C)cc1S(=O)(=O)N1CCN(S(=O)(=O)c2cc(C)ccc2OC)CC1,-14.6%,-4.2,0.0%,0.8%,-13.0%,-0.6%
CCc1nc2ccc(C(=O)NC3CCN(Cc4ccccc4)CC3)cn2c1N(CC)Cc1cccc(Br)c1,11.6µM*,-102.3*,-2.6%,23.1µM*,14.6µM*,?
COc1cccc(CNC(=O)c2nc(-c3ccccc3)oc2C)c1,.,.,-19.2%,.,.,.
CCCc1noc(-c2cccn3c(CNC(=O)c4ccc(C)cc4C)nnc23)n1,.,.,6.1%,.,.,.
CCc1ccc(N=C2NC(=O)/C(=C/c3ccc(OCC(=O)O)c(OC)c3)S2)cc1,-8.2%,10.1,?,11.3%,-5.9%,3.4%
CCN(CC)C(=O)[C@H]1CC(CC(=O)NCc2cccc(C(F)(F)F)c2)C(=O)N2CCc3c([nH]c4ccccc34)[C@]12C (stereo partly specified),20.6µM*,?,1.8%,-11.9%,14.6µM*,-4.3%
